Reference: PubChem BioAssay (NCATS)
Records with an inconclusive call do not appear. Active and inactive are the calls of the source. Calls come from the whole dose curve; as a rule, active = well fitted cell-killing curve with a large enough effect; inconclusive = small, poorly fitted or top-dose-only effect, or effect the other way; inactive = no such curve, though single readings can be large or run the other way.

Columns and labels:
[1] = Quantitative High-Throughput drug screen in 47 multiple myeloma cell lines against the NCATS MIPE library collection: MM1R_ATCC cell viability assay (AID 1918981); note: nearly all actives have a fitted effect of over 35% in size; note: potency is the fitted concentration of half-maximal effect
How it was run: (§1)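 Inhibition of viability over 48 h was scored by ATP content (CellTiter-Glo) in 500-cell wells. Zero and full viability were defined by media-only and DMSO-only wells.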

[2] = Quantitative High-Throughput drug screen in 47 multiple myeloma cell lines against the NCATS MIPE library collection: LP1_DSMZ cell viability assay (AID 1918982); note: nearly all actives have a fitted effect of over 35% in size; note: potency is the fitted concentration of half-maximal effect
How it was run: as §1

[3] = Quantitative High-Throughput drug screen in 47 multiple myeloma cell lines against the NCATS MIPE library collection: KMS34_JCRB cell viability assay (AID 1918985); note: nearly all actives have a fitted effect of over 40% in size
How it was run: as §1

[4] = Quantitative High-Throughput drug screen in 47 multiple myeloma cell lines against the NCATS MIPE library collection: SKMM1_PLB cell viability assay (AID 1919863); details: SKMM1 myeloma viability, CellTiter-Glo ATP, 48 h; viability: hits give low values; note: nearly all actives have a fitted effect of over 35% in size; note: potency is the fitted concentration of half-maximal effect
How it was run: as §1

[5] = Quantitative High-Throughput drug screen in 47 multiple myeloma cell lines against the NCATS MIPE library collection: U266_ATCC cell viability assay (AID 1919864); note: nearly all actives have a fitted effect of over 35% in size; note: potency is the fitted concentration of half-maximal effect
How it was run: as §1

[6] = Quantitative High-Throughput drug screen in 47 multiple myeloma cell lines against the NCATS MIPE library collection: VP6_DJ cell viability assay (AID 1919867); note: nearly all actives have a fitted effect of over 40% in size; note: potency is the fitted concentration of half-maximal effect
How it was run: as §1

[7] = Quantitative High-Throughput drug screen in 47 multiple myeloma cell lines against the NCATS MIPE library collection: PCM6_Riken cell viability assay (AID 1919870); note: potency is the fitted concentration of half-maximal effect; nearly all actives have a fitted effect of over 30% in size
How it was run: as §1

[8] = Quantitative High-Throughput drug screen in 47 multiple myeloma cell lines against the NCATS MIPE library collection: RPMI8226_ATCC cell viability assay (AID 1919871); note: nearly all actives have a fitted effect of over 30% in size; note: potency is the fitted concentration of half-maximal effect
How it was run: as §1

[9] = Quantitative High-Throughput drug screen in 47 multiple myeloma cell lines against the NCATS MIPE library collection: OPM2_DSMZ cell viability assay (AID 1919872); note: nearly all actives have a fitted effect of over 30% in size; note: potency is the fitted concentration of half-maximal effect
How it was run: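 We plated 500 myeloma cells per well, pinned in MIPE 4.0 compounds, and incubated for 48 hours at 37C. ATP was then quantified with CellTiter-Glo, with DMSO and media-only wells defining 100% and 0%.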

[10] = Quantitative High-Throughput drug screen in 47 multiple myeloma cell lines against the NCATS MIPE library collection: KMS11_JCRBsus cell viability assay (AID 1919873); note: nearly all actives have a fitted effect of over 50% in size; note: potency is the fitted concentration of half-maximal effect
How it was run: as §1

[11] = Quantitative High-Throughput drug screen in 47 multiple myeloma cell lines against the NCATS MIPE library collection: KMS28BM_JCRB cell viability assay (AID 1919874); note: nearly all actives have a fitted effect of over 35% in size; note: potency is the fitted concentration of half-maximal effect
How it was run: as §1

[12] = Quantitative High-Throughput drug screen in 47 multiple myeloma cell lines against the NCATS MIPE library collection: OCIMY7_PLB cell viability assay (AID 1918987); note: nearly all actives have a fitted effect of over 65% in size; note: potency is the fitted concentration of half-maximal effect
How it was run: as §1

[13] = Quantitative High-Throughput drug screen in 47 multiple myeloma cell lines against the NCATS MIPE library collection: XG1_PLB cell viability assay (AID 1919866); note: nearly all actives have a fitted effect of over 35% in size; note: potency is the fitted concentration of half-maximal effect
How it was run: as §1

[14] = Quantitative High-Throughput drug screen in 47 multiple myeloma cell lines against the NCATS MIPE library collection: UTMC2_PLB cell viability assay (AID 1919868); details: CellTiter-Glo ATP luminescence, 48 h; viability (% of DMSO control): at 45.8 µM (top of the series); note: nearly all actives have a fitted effect of over 55% in size; note: potency is the fitted concentration of half-maximal effect
How it was run: as §1

[15] = Quantitative High-Throughput drug screen in 47 multiple myeloma cell lines against the NCATS MIPE library collection: KMS28PE_JCRB cell viability assay (AID 1918983); note: nearly all actives have a fitted effect of over 35% in size; note: potency is the fitted concentration of half-maximal effect
How it was run: as §1

[16] = Quantitative High-Throughput drug screen in 47 multiple myeloma cell lines against the NCATS MIPE library collection: OCIMY5_PLB cell viability assay (AID 1918988); note: nearly all actives have a fitted effect of over 65% in size; note: potency is the fitted concentration of half-maximal effect
How it was run: as §1

[17] = Quantitative High-Throughput drug screen in 47 multiple myeloma cell lines against the NCATS MIPE library collection: OPM1_PLB cell viability assay (AID 1918989); note: nearly all actives have a fitted effect of over 40% in size; note: potency is the fitted concentration of half-maximal effect
How it was run: as §1

[18] = Quantitative High-Throughput drug screen in 47 multiple myeloma cell lines against the NCATS MIPE library collection: XG6_PLB cell viability assay (AID 1919865); note: nearly all actives have a fitted effect of over 40% in size; note: potency is the fitted concentration of half-maximal effect
How it was run: as §1

[19] = Quantitative High-Throughput drug screen in 47 multiple myeloma cell lines against the NCATS MIPE library collection: PE2_PLB cell viability assay (AID 1919869); note: nearly all actives have a fitted effect of over 35% in size; note: potency is the fitted concentration of half-maximal effect
How it was run: as §1

O=c1cccc2n1CC1CNC[C@H]2C1
inactive: Potency [1] | Potency [2] | Potency [3] | viability [4] 142% | Potency [8] | Potency [9]
active: Potency [5] 20.9 µM | Potency [6] 13.2 µM | Potency [7] 20.9 µM | Potency [10] 6.62 µM | Potency [11] 5.26 µM

O=C(Nc1ccncc1)C(=O)c1cn(Cc2ccc(Cl)cc2)c2ccccc12
inactive: Potency [5]
active: Potency [1] 0.187 µM | Potency [2] 0.0935 µM | Potency [12] 0.001 µM | Potency [4] 0.418 µM | Potency [13] 0.0066 µM | Potency [6] 0.0235 µM | Potency [14] 0.0132 µM | Potency [7] 0.0059 µM | Potency [8] 0.418 µM | Potency [9] 0.105 µM | Potency [10] 0.0053 µM | Potency [11] 0.0047 µM

N#C[C@H](O[C@@H]1O[C@H](CO[C@@H]2O[C@H](CO)[C@H](O)[C@H](O)[C@H]2O)[C@H](O)[C@H](O)[C@H]1O)c1ccccc1
active: Potency [1] 29.6 µM | Potency [15] 23.5 µM | Potency [12] 10.5 µM | Potency [16] 20.9 µM | Potency [17] 26.4 µM | Potency [4] 20.9 µM | Potency [5] 23.5 µM | Potency [18] 18.7 µM | Potency [13] 23.5 µM | Potency [6] 18.7 µM | Potency [19] 18.7 µM | Potency [7] 18.7 µM | Potency [8] 23.5 µM | Potency [10] 7.43 µM | Potency [11] 18.7 µM

C[C@]12CC[C@H]3[C@@H](CCC4=CC(=O)CC[C@@]43C)[C@H]1CC[C@H]2O
inactive: Potency [1] | Potency [15] | Potency [12] | viability [4] 133% | Potency [18] | Potency [14] | Potency [8] | Potency [9]

NC1=NC(=O)N2CC12 (centres undefined)
inactive: Potency [1] | Potency [2] | Potency [9] | Potency [10] | Potency [11]
active: Potency [12] 20.9 µM | Potency [18] 9.35 µM | Potency [13] 11.8 µM | Potency [6] 14.8 µM | Potency [19] 13.2 µM | Potency [7] 8.33 µM

C[C@H]1CCCC=CC2C[C@H](O)C[C@@H]2[C@H](O)C=CC(=O)O1 (some centres undefined)
inactive: Potency [1] | Potency [2] | Potency [12] | Potency [16] | Potency [17] | Potency [5] | Potency [18] | Potency [13] | Potency [6] | Potency [14] | Potency [19]
